Measured values taken from PubChem BioAssay.
Calls of active or inactive are those of the source. Unless noted, the rule behind the calls is not given here.

Legend:
[1] = compounds binding Alexa647 anti-His antibody – biochemical, small-molecule microarray, 635 nm fluorescence, artefact control for SMM control protein annotation, primary screen (AID 1128); settings: higher = more signal;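 note: score merges feature fluorescence with signal-to-noise for each printed compound spot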
[2] = system: Human papillomavirus type 1a E7 protein (residues 1-88); test: HPV1a E7 small-molecule binders, primary screen, biochemical, small-molecule microarray, residues 1-88, 635 nm (AID 1129); settings: small-molecule microarray binding, fluorescence 635 nm; higher = more signal
[3] = target: Focal adhesion kinase 1 (Homo sapiens) (UniProt Q05397); test: PTK2 protein binding on printed compound slides – biochemical, small-molecule microarray, 635/667 nm fluorescence, BSA, DTT, primary screen (AID 1130); settings: 635 nm fluorescence, higher = more signal;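 note: composite of spot emission at 667 nm and signal to noise over triplicate slides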
[4] = system: Fibrinogen (Alexa647-labelled); test: Alexa647-fibrinogen binding to printed small molecules – biochemical, small-molecule microarray, 635/667 nm fluorescence, artefact control for SMM control-protein annotation, profiling panel (AID 1131); settings: fibrinogen-A647 binding fluorescence, higher = more signal;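 note: z-score merges 667 nm fluorescence with per-spot signal-to-noise over triplicate slides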
[5] = target: Follistatin (Homo sapiens) (UniProt P19883); test: FST protein binding to printed compounds – biochemical, small-molecule microarray, 635/667 nm fluorescence, primary screen (AID 1132); settings: 635 nm fluorescence, higher = more signal
[6] = target: Fibroblast growth factor 2 (Homo sapiens) (UniProt P09038); test: basic fibroblast growth factor binding to printed compounds – biochemical, small-molecule microarray, 635/667 nm fluorescence, primary screen (AID 1133); settings: FGF2, fluorescence 635/667, higher = more signal
[7] = JC-1 mitochondrial potential readout, lung cancer cells – cell-based, A549, JC-1 fluorescence, basal, 24 h, 100 nL, profiling panel (AID 1138); settings: higher = more signal;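 note: A549 lung adenocarcinoma cells under basal conditions with no added stimulus; test concentration not given here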
Lefty1 = Lefty1 protein binding to printed compounds – biochemical, small-molecule microarray, 635/667 nm fluorescence, primary screen (AID 1139); settings: fluorescence 635/667, higher = more signal
[8] = system: wheat germ agglutinin (Triticum aestivum), Alexa647-labelled; test: Alexa647-WGA lectin binding to printed small molecules – biochemical, small-molecule microarray, 635/667 nm fluorescence, artefact control for SMM control-protein annotation, profiling panel (AID 1140); settings: WGA-A647 binding, 635 nm fluorescence, higher = more signal;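 note: score merges 667 nm feature emission with signal to noise over triplicate slides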
[9] = target: Luciferin 4-monooxygenase (Photinus pyralis) (UniProt P08659); test: inhibition of purified Photinus pyralis luciferase – biochemical, luminescence, purified enzyme, 2006 set, primary screen (AID 1141); settings: purified firefly luciferase, SteadyGlo luminescence, 30 min; higher = more signal, called active from +8 up or from −8 down;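 note: cell-free assay with purified firefly luciferase at 100 ng per well in PBS; test concentration not given here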
[10] = system: Wnt5a (protein binding on small-molecule microarray); test: small molecules binding Wnt5a protein – biophysical, small-molecule microarray, 635/667 nm fluorescence, primary screen (AID 1142); settings: 635 nm fluorescence, higher = more signal;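 note: fluorescence read at 667 nm with signal to noise per printed feature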
[11] = ATP-based viability of Huh7 replicon cells – cell-based, CellTiter-Glo luminescence, basal, 48 h, cytotoxicity control for HCV replication inhibitor project, primary screen (AID 1143); settings: higher = more signal, called active from +8 up or from −8 down;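 note: Huh7 hepatoma cells carrying a hepatitis C replication reporter with no stimulus; test concentration not given here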
[12] = Pseudomonas biofilm growth suppression – PAO1 strain, BacTiter-Glo luminescence, LB-PBS, primary screen (AID 1144); settings: P. aeruginosa PAO1 biofilm, 12 h, higher = more signal
[13] = basal CRE-LacZ reporter activity in PC12 – cell-based, unstimulated, primary screen (AID 1145); settings: no forskolin, luminescence, 4.5 h, higher = more signal, called active from +8 up or from −8 down
[14] = forskolin-driven CRE-LacZ activity in PC12 – cell-based, CRE-LacZ reporter, forskolin-stimulated, primary screen (AID 1146); settings: luminescence, 4.5 h, higher = more signal, called active from +8 up or from −8 down;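 note: PC12 cells with 6xCRE LacZ reporter stimulated by forskolin 10 µM; beta-galactosidase reporter signal reflecting CREB driven transcription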
[15] = target: Streptavidin (Streptomyces avidinii) (UniProt P22629); test: compounds binding control protein streptavidin – biophysical, small-molecule microarray, 635/667 nm fluorescence, artefact control for SMM compound annotation, primary screen (AID 1147); settings: higher = more signal;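 note: signal reflects streptavidin binding to arrayed compounds as a control protein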
[16] = probe aInhba binding on compound microarray – biochemical, small-molecule microarray, 635/667 nm fluorescence, primary screen (AID 1148); settings: higher = more signal;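 note: score merges 667nm spot fluorescence with signal-to-noise for antibody binding to printed compounds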
Torsin-1A (Homo sapiens) [17] = target: Torsin-1A (Homo sapiens) (UniProt O14656); test: TOR1A wild-type binding on microarray – cell lysate, small-molecule microarray, lysate, 635/667 nm, primary screen (AID 1149); settings: COS7 hTOR1A-WT lysate, 635 nm fluorescence, higher = more signal
Torsin-1A (Homo sapiens) [18] = target: Torsin-1A (Homo sapiens) (UniProt O14656); test: torsin A mutant lysate binding on microarrays – cell lysate, small-molecule microarray, COS7 lysate, 635/667 nm fluorescence, primary screen (AID 1150); settings: COS7 hTOR1A mutant lysate, 635 nm fluorescence, higher = more signal;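 note: score pools 667 nm emission and signal to noise measuring lysate protein binding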
[19] = system: Sonic hedgehog protein (Shh); test: Sonic hedgehog microarray binding compounds – biochemical, small-molecule microarray, 635/667 nm fluorescence, primary screen (AID 1151); settings: 635 nm fluorescence, higher = more signal;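 note: Shh protein binding to compounds spotted on small-molecule microarray slides; score combines spot fluorescence intensity with signal-to-noise across triplicate slides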

Chain of Follistatin (Homo sapiens) (P19883 whole entry, looked up): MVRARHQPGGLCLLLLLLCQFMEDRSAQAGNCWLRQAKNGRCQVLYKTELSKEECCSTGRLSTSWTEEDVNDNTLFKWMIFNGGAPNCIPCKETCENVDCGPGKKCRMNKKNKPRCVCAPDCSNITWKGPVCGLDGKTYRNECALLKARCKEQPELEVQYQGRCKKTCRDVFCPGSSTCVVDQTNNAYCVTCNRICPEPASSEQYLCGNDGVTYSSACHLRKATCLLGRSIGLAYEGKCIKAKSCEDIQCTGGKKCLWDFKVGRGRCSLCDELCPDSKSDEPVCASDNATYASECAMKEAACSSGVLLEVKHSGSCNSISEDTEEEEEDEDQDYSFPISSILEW
Chain of Luciferin 4-monooxygenase (Photinus pyralis) (P08659 whole entry, looked up): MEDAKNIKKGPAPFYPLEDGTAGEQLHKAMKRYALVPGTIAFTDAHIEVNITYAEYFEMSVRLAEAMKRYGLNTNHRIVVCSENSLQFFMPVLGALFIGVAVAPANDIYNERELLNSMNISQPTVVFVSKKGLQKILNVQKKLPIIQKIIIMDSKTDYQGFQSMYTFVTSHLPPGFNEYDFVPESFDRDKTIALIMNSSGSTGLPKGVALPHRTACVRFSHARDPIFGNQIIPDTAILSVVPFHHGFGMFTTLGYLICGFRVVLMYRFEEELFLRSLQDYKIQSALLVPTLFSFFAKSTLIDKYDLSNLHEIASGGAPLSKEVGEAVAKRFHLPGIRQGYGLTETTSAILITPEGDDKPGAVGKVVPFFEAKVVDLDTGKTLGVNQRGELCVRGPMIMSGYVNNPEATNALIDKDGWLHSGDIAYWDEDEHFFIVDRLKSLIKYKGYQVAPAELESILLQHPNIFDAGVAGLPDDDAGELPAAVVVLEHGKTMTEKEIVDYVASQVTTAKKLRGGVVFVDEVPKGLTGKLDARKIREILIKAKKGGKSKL
Chain of Focal adhesion kinase 1 (Homo sapiens) (Q05397 whole entry, looked up): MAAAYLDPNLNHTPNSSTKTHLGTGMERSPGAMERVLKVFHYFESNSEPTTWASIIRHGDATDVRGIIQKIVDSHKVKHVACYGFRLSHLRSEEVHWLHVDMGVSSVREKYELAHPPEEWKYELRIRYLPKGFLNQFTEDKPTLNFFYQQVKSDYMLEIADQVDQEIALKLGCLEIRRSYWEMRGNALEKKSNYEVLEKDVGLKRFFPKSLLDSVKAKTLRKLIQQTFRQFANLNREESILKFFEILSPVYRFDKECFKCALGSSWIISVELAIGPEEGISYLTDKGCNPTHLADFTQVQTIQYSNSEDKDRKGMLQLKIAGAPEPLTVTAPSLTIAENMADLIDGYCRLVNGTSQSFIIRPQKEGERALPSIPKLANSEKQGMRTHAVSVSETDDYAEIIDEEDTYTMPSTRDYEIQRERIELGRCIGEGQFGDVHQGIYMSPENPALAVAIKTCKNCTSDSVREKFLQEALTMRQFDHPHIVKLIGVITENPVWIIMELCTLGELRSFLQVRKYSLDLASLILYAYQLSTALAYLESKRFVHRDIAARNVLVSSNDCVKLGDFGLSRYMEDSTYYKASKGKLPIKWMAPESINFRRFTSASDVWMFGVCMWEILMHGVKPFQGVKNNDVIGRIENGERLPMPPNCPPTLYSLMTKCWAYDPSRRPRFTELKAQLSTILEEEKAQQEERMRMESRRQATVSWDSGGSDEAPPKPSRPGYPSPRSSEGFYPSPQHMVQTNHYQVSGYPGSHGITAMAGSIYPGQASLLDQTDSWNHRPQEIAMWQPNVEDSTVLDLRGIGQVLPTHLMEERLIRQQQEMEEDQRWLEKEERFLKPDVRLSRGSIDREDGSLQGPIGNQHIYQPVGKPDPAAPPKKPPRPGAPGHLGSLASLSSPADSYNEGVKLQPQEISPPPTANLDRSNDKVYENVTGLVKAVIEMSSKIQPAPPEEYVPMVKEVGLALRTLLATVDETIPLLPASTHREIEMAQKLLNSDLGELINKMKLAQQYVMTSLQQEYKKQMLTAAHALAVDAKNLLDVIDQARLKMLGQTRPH
Chain of Torsin-1A (Homo sapiens) (O14656 whole entry, looked up): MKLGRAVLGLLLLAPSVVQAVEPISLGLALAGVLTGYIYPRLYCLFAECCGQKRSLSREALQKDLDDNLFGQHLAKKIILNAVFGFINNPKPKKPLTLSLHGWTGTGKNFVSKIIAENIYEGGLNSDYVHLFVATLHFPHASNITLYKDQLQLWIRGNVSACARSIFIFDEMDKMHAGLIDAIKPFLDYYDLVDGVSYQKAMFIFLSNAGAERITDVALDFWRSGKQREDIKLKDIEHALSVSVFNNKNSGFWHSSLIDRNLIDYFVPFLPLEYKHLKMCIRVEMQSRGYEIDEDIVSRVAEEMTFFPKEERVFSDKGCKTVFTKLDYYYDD
Chain of Fibroblast growth factor 2 (Homo sapiens) (P09038 whole entry, looked up): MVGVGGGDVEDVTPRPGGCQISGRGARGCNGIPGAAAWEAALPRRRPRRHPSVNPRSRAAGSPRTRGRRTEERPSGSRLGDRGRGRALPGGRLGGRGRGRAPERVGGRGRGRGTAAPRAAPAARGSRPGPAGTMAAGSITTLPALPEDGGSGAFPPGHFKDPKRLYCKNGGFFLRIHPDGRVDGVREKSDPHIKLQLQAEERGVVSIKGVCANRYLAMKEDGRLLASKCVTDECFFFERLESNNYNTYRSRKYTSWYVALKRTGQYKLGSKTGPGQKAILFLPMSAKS
Chain of Streptavidin (Streptomyces avidinii) (P22629 whole entry, looked up): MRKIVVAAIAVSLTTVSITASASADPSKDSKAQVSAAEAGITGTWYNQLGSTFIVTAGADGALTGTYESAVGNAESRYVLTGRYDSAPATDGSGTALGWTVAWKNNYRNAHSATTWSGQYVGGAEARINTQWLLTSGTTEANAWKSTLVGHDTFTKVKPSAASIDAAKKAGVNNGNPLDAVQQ

C=C(/C(=C/C[C@@H](OC(=O)c1ccncc1)c1ccccc1OCCO)c1cnc2ccccc2c1)C(C)C
composite z-score [1]: 1.18
composite z-score [2]: 0.896
composite z-score [3]: 0.204
composite z-score [4]: 0.963
composite z-score [5]: 1.45
composite z-score [6]: 1.87
z-score [7]: 0.494
composite z-score (Lefty1): 1.65
composite z-score [8]: 0.869
z-score [9]: -1.08 (inactive)
composite z-score [10]: 0.816
z-score [11]: -8.34 (active)
z-score [12]: 0.556 (inactive)
z-score [13]: 15.6 (active)
z-score [14]: -0.0321 (inactive)
composite z-score [15]: 1.67
composite z-score [16]: 0.421
composite z-score (Torsin-1A (Homo sapiens) [17]): 0.799
composite z-score (Torsin-1A (Homo sapiens) [18]): -0.0593
composite z-score [19]: 2.22

COC(=O)[C@@]1(Cc2ccccc2N=[N+]=[N-])N=C(c2ccc(OCCCO)cc2)O[C@H]1c1ccccc1
composite z-score [1]: 2.23
composite z-score [2]: 1.13
composite z-score [3]: 0.771
composite z-score [4]: 0.422
composite z-score [5]: 0.465
composite z-score [6]: 0.19
z-score [7]: -1.26
composite z-score (Lefty1): 0.138
composite z-score [8]: 0.0657
z-score [9]: -2.7 (inactive)
composite z-score [10]: 0.748
z-score [11]: -5.42 (inactive)
z-score [12]: 0.313 (inactive)
z-score [13]: 1.29 (inactive)
z-score [14]: -0.688 (inactive)
composite z-score [15]: 0.248
composite z-score [16]: -0.0403
composite z-score (Torsin-1A (Homo sapiens) [17]): -0.89
composite z-score (Torsin-1A (Homo sapiens) [18]): 0.305
composite z-score [19]: 0.175

COCCOC(=O)N1C(=O)[C@@]2(c3cc(C#CCNC(N)=O)ccc31)[C@H](c1ccc(OCCO)cc1)N1[C@H](c3ccccc3)[C@H](c3ccccc3)OC(=O)[C@H]1[C@@H]2C(=O)N1CCN(c2ncccn2)CC1
composite z-score [1]: 0.122
composite z-score [2]: 1.09
composite z-score [3]: 1.58
composite z-score [4]: 0.72
composite z-score [5]: 1.41
composite z-score [6]: 1.24
z-score [7]: -1.57
composite z-score (Lefty1): 0.411
composite z-score [8]: 0.447
z-score [9]: -1.23 (inactive)
composite z-score [10]: 0.333
z-score [11]: 0.0075 (inactive)
z-score [12]: 0.443 (inactive)
z-score [13]: 0.212 (inactive)
z-score [14]: 0.675 (inactive)
composite z-score [15]: 0.651
composite z-score [16]: -0.024
composite z-score (Torsin-1A (Homo sapiens) [17]): 0.833
composite z-score (Torsin-1A (Homo sapiens) [18]): 0.581
composite z-score [19]: 0.983

C=CCOC(=O)[C@@H]1[C@H]2C(=O)O[C@H](c3ccccc3)[C@H](c3ccccc3)N2[C@H](c2ccc(OCCOC(=O)[C@@H]3C[C@@H]4C(=O)N[C@@H](CCCCNC(C)=O)C(=O)N4[C@@H]3c3ccc(O)cc3)cc2)[C@@]12C(=O)Nc1ccc(I)cc12
composite z-score [1]: 1.73
composite z-score [2]: 1.21
composite z-score [3]: 0.478
composite z-score [4]: 0.207
composite z-score [5]: 1.41
composite z-score [6]: 1.62
z-score [7]: -1.37
composite z-score (Lefty1): 1.37
composite z-score [8]: 0.412
z-score [9]: -0.576 (inactive)
composite z-score [10]: 0.681
z-score [11]: -0.0705 (inactive)
z-score [12]: -0.128 (inactive)
z-score [13]: -0.805 (inactive)
z-score [14]: -1.32 (inactive)
composite z-score [15]: -0.0068
composite z-score [16]: 0.591
composite z-score (Torsin-1A (Homo sapiens) [17]): 0.928
composite z-score (Torsin-1A (Homo sapiens) [18]): 0.27
composite z-score [19]: 1.81

CC(C)C[C@@H]1NC(=O)[C@@H]2C[C@H](C(=O)NCCCC[N+](C)(C)C)[C@H](c3cccc(OCCO)c3)N2C1=O
composite z-score [1]: 2.63
composite z-score [2]: 0.235
composite z-score [3]: -0.584
composite z-score [4]: -0.173
composite z-score [5]: 1.45
composite z-score [6]: 1.38
z-score [7]: -0.69
composite z-score (Lefty1): 1.47
composite z-score [8]: -0.445
z-score [9]: -0.45 (inactive)
composite z-score [10]: 0.379
z-score [11]: 0.347 (inactive)
z-score [12]: -0.595 (inactive)
z-score [13]: -0.943 (inactive)
z-score [14]: -0.231 (inactive)
composite z-score [15]: 0.154
composite z-score [16]: -0.025
composite z-score (Torsin-1A (Homo sapiens) [17]): 1.3
composite z-score (Torsin-1A (Homo sapiens) [18]): 0.66
composite z-score [19]: 2.11

O=C1c2ccccc2[C@](Cc2ccccc2I)(C(=O)NCC(F)(F)F)[C@H](c2ccc(CO)cc2)N1Cc1ccccc1
composite z-score [1]: 0.0638
composite z-score [2]: 1.17
composite z-score [3]: 0.77
composite z-score [4]: 0.97
composite z-score [5]: 1.14
composite z-score [6]: -0.0189
z-score [7]: 0.71
composite z-score (Lefty1): 0.343
composite z-score [8]: 0.469
z-score [9]: 0.875 (inactive)
composite z-score [10]: -0.134
z-score [11]: -0.396 (inactive)
z-score [12]: 0.144 (inactive)
z-score [13]: 0.272 (inactive)
z-score [14]: 2.76 (inactive)
composite z-score [15]: 1
composite z-score [16]: 0.098
composite z-score (Torsin-1A (Homo sapiens) [17]): -0.661
composite z-score (Torsin-1A (Homo sapiens) [18]): 0.341
composite z-score [19]: 0.46

CCCCCCC#C[Si](O[C@H](c1ccccc1)c1cn(Cc2cccc(Cl)c2)nn1)(C(C)C)C(C)C
composite z-score [1]: 1.16
composite z-score [2]: 0.696
composite z-score [3]: 0.035
composite z-score [4]: 0.201
composite z-score [5]: 0.363
composite z-score [6]: 0.142
z-score [7]: 1.4
composite z-score (Lefty1): 0.234
composite z-score [8]: 0.403
z-score [9]: 0.163 (inactive)
composite z-score [10]: -0.14
z-score [11]: -0.736 (inactive)
z-score [12]: -0.628 (inactive)
z-score [13]: -1.12 (inactive)
z-score [14]: -0.687 (inactive)
composite z-score [15]: 0.967
composite z-score [16]: 0.0367
composite z-score (Torsin-1A (Homo sapiens) [17]): 0.317
composite z-score (Torsin-1A (Homo sapiens) [18]): 0.213
composite z-score [19]: 0.179

C[C@]12C(=O)N(CCCO)[C@@H]3C(=O)N(c4ccc(Cl)cc4)CC=CC31O[C@@H]1/C=C\CCCOC(=O)C12 (stereo not given in full)
composite z-score [1]: 2.25
composite z-score [2]: -0.549
composite z-score [3]: 0.438
composite z-score [4]: -2.51
composite z-score [5]: -0.804
composite z-score [6]: -1.72
z-score [7]: 0.202
composite z-score (Lefty1): -0.68
composite z-score [8]: 1.13
z-score [9]: -0.299 (inactive)
composite z-score [10]: -0.408
z-score [11]: 0.231 (inactive)
z-score [12]: 0.993 (inactive)
z-score [13]: -0.212 (inactive)
z-score [14]: -0.221 (inactive)
composite z-score [15]: -1.19
composite z-score [16]: -0.218
composite z-score (Torsin-1A (Homo sapiens) [17]): -1.88
composite z-score (Torsin-1A (Homo sapiens) [18]): -1.13
composite z-score [19]: 0.399

CC(C)C(CO)N1C(=O)[C@@H]2[C@H]3C(=O)OCC=C[C@H]3OC23C=CCN(CCN2CCOCC2)C(=O)[C@@H]13 (stereo not given in full)
composite z-score [1]: 0.108
composite z-score [2]: -0.438
composite z-score [3]: -0.403
composite z-score [4]: 0.0835
composite z-score [5]: 0.418
composite z-score [6]: -0.328
z-score [7]: -0.0537
composite z-score (Lefty1): 0.817
composite z-score [8]: -0.467
z-score [9]: -0.233 (inactive)
composite z-score [10]: -0.406
z-score [11]: 0.29 (inactive)
z-score [12]: 2.66 (inactive)
z-score [13]: 1.01 (inactive)
z-score [14]: 1.25 (inactive)
composite z-score [15]: -0.38
composite z-score [16]: -0.128
composite z-score (Torsin-1A (Homo sapiens) [17]): -0.412
composite z-score (Torsin-1A (Homo sapiens) [18]): 0.743
composite z-score [19]: 1.73

O=C1CSC(c2cccc([N+](=O)[O-])c2)N1c1ccccc1 (stereo not given)
composite z-score [1]: 0.317
composite z-score [2]: 0.494
composite z-score [3]: -0.0119
composite z-score [4]: 0.667
composite z-score [5]: 0.244
composite z-score [6]: 0.481
z-score [7]: 0.774
composite z-score (Lefty1): 0.257
composite z-score [8]: -0.0002
z-score [9]: 0.174 (inactive)
composite z-score [10]: 0.0388
z-score [11]: -0.735 (inactive)
z-score [12]: -0.249 (inactive)
z-score [13]: -0.321 (inactive)
z-score [14]: -0.567 (inactive)
composite z-score [15]: -0.545
composite z-score [16]: -0.147
composite z-score (Torsin-1A (Homo sapiens) [17]): 0.838
composite z-score (Torsin-1A (Homo sapiens) [18]): 0.153
composite z-score [19]: 0.221
